ELG1 genotox = inducers of genotoxicity in HEK293T ELG1-luciferase cells | Potency, µM (titrated, usually from 46 µM), without a hit: at the highest dose activity change, positive = activation, usual class: activators | HEK293T ELG1-luciferase reporter, luminescence, 16 h | 330,000 compounds, 1.3% hits; also: % of control where 0% means no effect; nearly all actives have a fitted effect of over 60% in size
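16 hr compound incubation (37 °C, 5% CO2) of HEK293T cells carrying luciferase-tagged ELG1; luciferase then measured by ONE-Glo luminescence after 30 min at RT.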
Rab9 promoter act = activators of Rab9 promoter | Potency, µM (doses to about 9.22 µM), inactives show top-dose activation, negative = inhibition, most hits filed as activators | AID 485297 | Huh7 Rab9 promoter-luciferase reporter, luminescence, 24 h | 320,000 compounds, 2.8% hits; also: % of control where 0% means no effect; nearly all actives have a fitted effect of over 60% in size
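Huh7 cells stably carrying Rab9 promoter–luciferase reporter, plated 1500 cells/well, compound added after 2 h and incubated 24 h at 37 °C; luciferase luminescence then read after 10 min with detection reagent.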
SMN2 splice enh = SMN2 splice variant enhancement; AID 1458; HEK293 SMN2-luciferase splicing reporter, luminescence, 30-36 h; 210,000 compounds, 2.8% hits; Potency, µM (doses to about 46.1 µM), for inactives: at the top dose activity change, positive = activation, usual class: activators; also: % of control where 0% means no effect; nearly all actives have a fitted effect of over 55% in size
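HEK293 cells carry an SMN2 minigene-luciferase reporter in which exon 7 inclusion puts luciferase in frame. Cells were seeded at 2000 cells/well, attached for 10-12 hours, then exposed to compounds for 30-36 hours at 37C before ONE-Glo luminescence.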
Luc counter = Kinase-Glo luciferase inhibition (counter-screen); Q27757; Kinase-Glo luciferase, ATP luminescence, 8 min; Potency, µM (highest dose often 38.3 µM), without a hit: at the top dose activity change, negative = inhibition, hits mostly inhibitors; 200,000 compounds, 0.28% hits; AID 1379; also: % is scaled to controls: 0 for no effect and ±100 for the full control effect; nearly all actives have a fitted effect of over 60% in size
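Compound is pinned into ATP-containing buffer (10 uM ATP, imidazole pH 7.2, 7 mM MgCl2). Kinase-Glo luciferase reagent is then added. Light output is recorded following an 8-min room-temperature incubation.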
NPC1 promoter act = activates the NPC1 promoter; Huh7 NPC1 promoter luciferase reporter, 24 h; Potency, µM (highest dose often 9.22 µM), inactives show at the top dose activation, actives largely listed as activators; 320,000 compounds, 2.4% hits; AID 485313; also: % of control where 0% means no effect; nearly all actives have a fitted effect of over 60% in size
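Huh7 cells stably carrying NPC1 promoter–luciferase, plated in Opti-MEM with 10% FBS for 2 h, were exposed to compound in DMSO for 24 h at 37 °C; luciferase reagent was added for 10 min and luminescence read.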
FLuc modulator = counter-screen for miR-21 project: firefly luciferase inhibitors or activators; P08659; purified FLuc, Km substrates, luminescence inhibition; Potency, µM (highest dose often 57.5 µM), for inactives: at the highest dose activity change, negative = inhibition, hits mostly inhibitors; 360,000 compounds, 6.9% hits;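 also: plate controls were vehicle for no effect and reference inhibitor for full effect; nearly all actives have a fitted effect of over 55% in size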
Target sequence (P08659 whole entry, looked up): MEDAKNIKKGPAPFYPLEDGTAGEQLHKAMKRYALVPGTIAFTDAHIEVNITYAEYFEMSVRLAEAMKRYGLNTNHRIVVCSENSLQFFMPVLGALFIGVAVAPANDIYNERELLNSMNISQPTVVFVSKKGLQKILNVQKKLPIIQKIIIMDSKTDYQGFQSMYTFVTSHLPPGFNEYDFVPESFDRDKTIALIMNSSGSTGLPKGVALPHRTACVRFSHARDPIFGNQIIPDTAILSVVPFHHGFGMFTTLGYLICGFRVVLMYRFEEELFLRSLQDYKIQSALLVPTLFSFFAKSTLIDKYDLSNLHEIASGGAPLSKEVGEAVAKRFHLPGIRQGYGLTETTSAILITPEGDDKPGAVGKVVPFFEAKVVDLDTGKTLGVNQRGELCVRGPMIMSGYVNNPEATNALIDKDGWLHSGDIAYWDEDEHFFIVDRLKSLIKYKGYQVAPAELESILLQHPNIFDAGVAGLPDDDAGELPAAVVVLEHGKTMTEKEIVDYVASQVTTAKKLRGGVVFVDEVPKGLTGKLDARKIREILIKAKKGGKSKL
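Purified P. pyralis luciferase, 10 nM final, with Km-level 10 uM D-luciferin and 10 uM ATP in 50 mM Tris acetate pH 7.5, 10 mM Mg acetate, 0.01% Tween-20, 0.05% BSA; 6-point qHTS titration about 60 µM downward; luminescence read.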
* marks the source's active call; other numbers are inactive results; ? = inconclusive; . = no result shown; [ ] = dose if it differs, or a comment. The list is not random: actives were taken first. Their share in the collection is about 7.3%. Calls follow the shape of the dose curve; as a rule, active = well fitted curve in the direction sought with a large enough effect; inconclusive = small, poorly fitted or top-dose-only effect, or another doubt; inactive = no such curve, though single readings can be large; an effect the other way counts as inactive or inconclusive. Potency is read from the fitted curve at half-maximal effect.

SMILES	ELG1 genotox	Rab9 promoter act	SMN2 splice enh	Luc counter	NPC1 promoter act	FLuc modulator
O=C(CSc1nc(O)cc(=O)[nH]1)Nc1ccc2c(c1)CCC2	-2%	-4%	-2%	-1%	2%	-8%
CN(C)CCCN(C(=O)c1sc2ccccc2c1Cl)c1nc2ccc(F)cc2s1	?	-4%	18µM*	1%	-2%	4.8µM*
O=C(/C=C/Nc1ccc(F)c(Cl)c1)c1ccco1	4.1µM*	0%	?	-9%	1%	5.4µM*
COc1cc(C)nc(N2CCCC(C(=O)NC3CCC(C)CC3)C2)n1 (stereo unspecified)	?	4µM*	?	3%	3.2µM*	11µM*
O=C(Nc1ccc2c(c1)OCCO2)c1cccs1	16µM*	1.6µM*	6.3µM*	?	2.8µM*	5.4µM*
CCN(CC)C(=O)C1CCCN(Cc2ccc(OC)c(C)c2)C1 (stereo unspecified)	0%	-2%	-11%	-1%	-5%	2%
COC(=O)c1sccc1-c1ccc(/C=N/OC(=O)c2cccs2)o1	4%	10%	.	.	2%	5.4µM*
CCCCNC(=O)c1cc(-c2ccc(OC)c(OC)c2)on1	12%	16%	-2%	1%	14%	-11%
O=C(/C=C/c1ccc(Br)cc1)NC(=O)c1ccccc1O	?	1.8µM*	22µM*	0%	3.5µM*	0.38µM*
O=C(Nc1ccc(NC(=O)c2cccs2)cc1)c1ccc(Br)o1	?	28%	3%	-7%	9%	0%
CCC(C)(C(=O)NC1CCCCC1)N(C(=O)c1ccccn1)c1ccccc1 (stereo unspecified)	-1%	-4%	-4%	7%	-1%	2%
FC(F)Sc1ccc(NC(=S)NC2CCCC2)cc1	6%	3.2µM*	?	-2%	27%	13µM*
COc1cccc(/C=N/NC(=O)CNC(=O)c2ccc3c(c2)OCCO3)c1O	2%	-6%	-15%	-2%	-3%	-16%
CCOc1ccc(OCc2ccc(C(=O)NC(C)C)o2)cc1	4%	26%	.	.	?	-18%
CNc1ncc(C(=O)c2ccccc2)s1	?	?	17%	-3%	?	?
S=C(c1ccc(OCc2ccccc2)cc1)N1CCCC1	?	?	.	.	?	19µM*
Cc1ccc(/C=N/NC(=O)c2ccncc2)s1	3%	6%	.	.	1%	?
Cc1sc2nc(SCC(=O)Nc3ccccc3F)[nH]c(=O)c2c1C	16%	0%	.	.	-5%	-1%
COc1cccc2cc(C(=O)Nc3ccc(CC(=O)O)cc3)c(=O)oc12	.	.	-17%	.	.	1.5µM*
N#C/C(=C\c1ccc(Cl)cc1)c1nc2ncccc2[nH]1	16%	2%	3%	4%	-2%	3µM*
CCN(CC)CCN1C(=O)C(=O)/C(=C(/O)c2cnn(-c3ccccc3)c2C)C1c1ccc(C)o1 (stereo unspecified)	?	?	7%	-4%	30%	?
Cc1cc2c(C)cc(=O)oc2c2c1NCCC2	.	.	-16%	1%	.	-1%
CCC(=O)Nc1cccc(NC(=O)c2ccc3c(c2)OCCO3)c1	7%	?	13µM*	-9%	?	17µM*
Cc1cc(NC(=O)CSCC(=O)NCc2cccc(C(F)(F)F)c2)no1	-11%	0%	.	.	-6%	4%
CS(=O)(=O)c1ccc2nc(NC(=O)Cc3ccccc3)sc2c1	3%	14%	.	.	-1%	-6%
SMILES	ELG1 genotox	Rab9 promoter act	SMN2 splice enh	Luc counter	NPC1 promoter act	FLuc modulator
CCCCn1c(/N=C/c2c[nH]c3ccccc23)nc2ccccc21	-1%	-1%	-25%	-4%	2%	9.5µM*
Cc1cc(NC(=O)c2cc3ccccc3o2)cc(C)c1OCC(=O)N1CCOCC1	-16%	-4%	-4%	-3%	8%	12µM*
BrC(=C\c1ccccc1)/C=N/Nc1nc2ccccc2[nH]1	10%	18%	-10%	-1%	21%	2.7µM*
CNS(=O)(=O)c1ccc2c3c(cccc13)C(=O)N2C	18%	3%	.	.	-4%	0%
COc1ccc(/C=N/Nc2cc(C)nc3ccc(OC)cc23)c(OC)c1	18%	3%	.	.	-2%	21µM*
O=C(COC(=O)c1ccc(Br)o1)Nc1ccc(F)cc1[N+](=O)[O-]	1%	.	.	.	.	.
CC(=O)/C=C/c1ccc(C)o1	30%	-4%	-16%	0%	-1%	-8%
Cc1ccc(C(=O)O/N=C(\N)c2ccc(Br)cc2)cc1C	16µM*	18%	-11%	17%	13%	?
O=C(COC(=O)C1CCC(=O)N1)Nc1ccc(Br)cc1 (stereo unspecified)	-1%	-3%	20%	1%	-1%	-2%
COc1ccc(/C=C2\N=C(c3ccccc3Cl)NC2=O)cc1	4%	-16%	.	.	-30%	1.7µM*
CC(C)(C)C(=O)COC(=O)c1cc(-c2ccncc2)nc2ccccc12	-7%	14%	1%	0%	-4%	?
O=C(NC(=S)Nc1ccc2ncccc2c1)c1ccccc1	?	2.2µM*	?	-1%	2.8µM*	?
CC(=O)Nc1ccc(OC(=O)c2cccs2)cc1	-1%	0%	28%	2%	1%	?
Cn1ccnc1SCc1ccc(Cl)cc1Cl	2%	-4%	.	.	-2%	0%
CC(=O)NC(Cc1cccc(F)c1)C(=O)NC1CCN(C(=O)Nc2ccccc2)CC1 (stereo unspecified)	2%	0%	.	.	-1%	-2%
CC(C)c1nn2c(=O)cc(COC(=O)c3ccccc3NC(=O)COc3ccccc3)nc2s1	.	.	.	.	.	21µM*
CC(=O)c1ccc(NC(=O)c2cnn3ccccc23)cc1	1.3µM*	0.35µM*	-37%	-14%	0.35µM*	5.4µM*
CC(=O)c1cccc(NC(=O)c2ccc(OC3CSC3)cc2)c1	-11%	29%	-42%	-7%	22%	?
O=C(Oc1ccc(-c2cnc3ccccc3n2)cc1)c1cc([N+](=O)[O-])ccc1Cl	?	9%	?	-2%	4µM*	?
COc1cccc(C(=O)Nc2ccc3[nH]ncc3c2)c1	?	3.5µM*	.	.	2.8µM*	11µM*
O=C(Nc1ncccc1O)c1cc2ccccc2o1	?	0.63µM*	.	.	3.2µM*	3.4µM*
COC(=O)/C(=C\c1cc(OC)c(OC)c(OC)c1)c1nc2ccccc2[nH]1	-6%	-4%	-99%	0%	-10%	?

From PubChem
